Our source for the Potency and outcome values is PubChem BioAssay (Tox21).

Assay [1] is described as follows: qHTS assay to identify small molecule agonists of the RXR signaling pathway - cell viability counter screen (AID 1159529).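 Also: HEK 293T cells carrying an RXR-alpha UAS beta-lactamase reporter; series mostly up to about 77 µM; nearly all actives have a fitted effect of over 50% in size.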 The procedure, abridged: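 HEK 293T RXRa-bla cells, 2% CS-FBS; 5 h settle; cpd 16 h 37 C, 5% CO2; CellTiter-Glo 30 min RT, luminescence. Tetraoctyl ammonium bromide as positive control.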
The nature of assay [2]: qHTS assay to identify small molecule antagonists of the retinoid acid receptor (RAR) signaling pathway - cell viability counter screen (AID 1159551). Also: nearly all actives have a fitted effect of over 35% in size. The procedure, abridged:
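C3RL4 cells were seeded overnight at 37 C, then treated with compounds plus 1 uM (final) retinol for 6 h at 37 C. Viability was read as ATP by CellTiter-Glo luminescence after 30 min at room temperature.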

Assay [3] in a line: qHTS assay to identify small molecule antagonists of the estrogen related receptor (ERR) signaling pathway from Tox21 library - cell viability counter screen (AID 1224834). Also: nearly all actives have a fitted effect of over 30% in size. In a few lines:
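ERR reporter cells were plated 6 h before compound addition, then exposed to test compounds in DMSO for 17.5 h at 37 C. Viability was read as CellTiter-Fluor fluorescence after a 30-minute incubation at 37 C.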

Assay [4] has as its target Luciferin 4-monooxygenase (Photinus pyralis) (UniProt P08659). As to the kind of experiment: qHTS assay to identify small molecule inhibitors of firefly luciferase (AID 1224835). Also: series mostly up to about 120 µM; nearly all actives have a fitted effect of over 25% in size. In a few lines:
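Inhibition of purified Photinus luciferase is measured by luminescence. Substrate levels (D-luciferin, ATP) sit at their KM values. Each compound is tested in a concentration series.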

A short description of assay [5]: qHTS assay to identify small molecule agonists of the constitutive androstane receptor (CAR) signaling pathway - cell viability counter screen (AID 1224836). Also: series mostly up to about 92 µM; nearly all actives have a fitted effect of over 45% in size. In a few lines: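 HepG2-CYP2B6-hCAR, 2500 cells/well, 4 h pre-incubation; cpd 15 conc + PK11195 0.75 uM final; 23 h, 37 C/5% CO2; CellTiter-Fluor, fluorescence.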
Assay [6] is described as follows: qHTS assay to identify small molecule antagonists of the constitutive androstane receptor (CAR) signaling pathway - cell viability counter screen (AID 1224837). Also: series mostly up to about 92 µM; nearly all actives have a fitted effect of over 45% in size. The procedure, abridged:
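HepG2 cells stably expressing hCAR and a CYP2B6-2.2kb reporter were plated and pre-incubated 4 hr at 37 C/5% CO2, then given compounds at 15 concentrations plus 50 nM CITCO (final). After 23 hr, viability was read by CellTiter-Fluor fluorescence.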

The target in assay [7] is Nuclear receptor subfamily 1 group I member 3 (Homo sapiens) (UniProt Q14994). As to the kind of experiment: qHTS assay to identify small molecule antagonists of the constitutive androstane receptor (CAR) signaling pathway (AID 1224838). Also: nearly all actives have a fitted effect of over 40% in size. In a few lines: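 HepG2 cells stably co-transfected with hCAR and a CYP2B6-2.2kb luciferase reporter were seeded 4 h before compound addition at 15 concentrations. Cells were stimulated with 50 nM CITCO (final) for 24 h at 37 C; luciferase luminescence was then read.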

The target is the same in assay [8]. As to the kind of experiment: qHTS assay to identify small molecule agonists of the constitutive androstane receptor (CAR) signaling pathway (AID 1224839). Also: nearly all actives have a fitted effect of over 15% in size. Also: potency is read from the fitted curve at half-maximal effect. The procedure, abridged:
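HepG2-CYP2B6-hCAR cells, 2500/well, 4 h pre-incubation; compounds 15 conc.; PK11195 0.75 uM final; 24 h, 37 C/5% CO2; ONE-Glo luciferase read.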

Assay [9] is described as follows: qHTS assay to identify small molecule antagonists of the estrogen related receptor signaling pathway with the pleiotropic PPARgamma coactivator (PGC) from Tox21 10K library - cell viability counter screen (AID 1224840; active = well fitted cell-killing curve with a large enough effect in the repeat runs, not every such curve was filed as active; also: nearly all actives have a fitted effect of over 40% in size). In a few lines: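 PGC/ERR cells were seeded at 2,000 cells/well and left 6 hours at 37 C/5% CO2 before pin-tool addition of compounds in DMSO. After 17.5 hours at 37 C, CellTiter-Fluor was added and fluorescence read 30 minutes later.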

Assay [10] is described as follows: qHTS assay to identify small molecule antagonists of the estrogen related receptor signaling pathway with the pleiotropic PPARgamma coactivator (PGC) from Tox21 10K library (AID 1224841; call rule not given here; also: series mostly up to about 92 µM; actives are mostly falling curves and most rising ones were filed inactive; nearly all actives have a fitted effect of over 50% in size). The procedure, abridged: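 PGC/ERR reporter cells were seeded at 2,000 cells/well and held 6 hours at 37 C/5% CO2 before pin-tool addition of compounds in DMSO. After 18 hours at 37 C, One-Glo was added and luminescence read after 30 minutes at room temperature.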

Assay [11] concerns the target Thyrotropin receptor (Homo sapiens) (UniProt P16473). As to the kind of experiment: qHTS assay to identify small molecule agonists of the thyroid stimulating hormone receptor (TSHR) signaling pathway (AID 1224843; calls by dose curve; also: nearly all actives have a fitted effect of over 45% in size). In a few lines:
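Screening of the Tox21 10K collection used HEK293 cells engineered with TSHR at 800 cells per well. After a 30-min room-temperature compound exposure, HTRF cAMP reagents were added and fluorescence recorded 1 h later.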

Assay [12] can be described thus: qHTS assay to identify small molecule agonists of the hypoxia (HIF-1) signaling pathway - cell viability counter screen (AID 1224844; calls by dose curve; also: nearly all actives have a fitted effect of over 50% in size). The procedure, abridged:
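HRE-bla ME-180 cells in medium with 0.5% dialyzed FBS were preincubated 5 hrs at 37C, exposed to compounds for 17 hrs, then viability was read as CellTiter-Glo luminescence after 30 min at room temperature, in the reporter wells.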

Assay [13] can be described thus: qHTS assay to identify small molecule antagonists of the retinoic acid receptor (RAR) signaling pathway (AID 1159552; also: nearly all actives have a fitted effect of over 50% in size). In a few lines:
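Cells of the C3RL4 line were seeded, incubated overnight, then dosed with compounds in DMSO followed immediately by retinol (1 uM final). Six hours later luciferase detection reagent went in; signal was measured after 30 min at RT.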

The nature of assay [14]: qHTS assay to identify small molecule agonists of the estrogen related receptor signaling pathway with the pleiotropic PPARgamma coactivator (PGC) from Tox21 10K library (AID 1224842). Also: nearly all actives have a fitted effect of over 15% in size. The procedure, abridged:
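Luminescence from One-Glo (30 min, room temperature) measured after PGC/ERR cells had 18 h at 37 C with pinned compound (23 nL in DMSO). Cells had been seeded at 2,000 per well and pre-incubated 6 h.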

Assay [15] can be described thus: qHTS assay to identify small molecule agonists of the retinoic acid receptor (RAR) signaling pathway (AID 1159553). The procedure, abridged:
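C3RL4 cells carrying a RARE luciferase reporter were plated overnight at 37 C, then exposed to compounds in DMSO for 6 hr at 37 C and 5% CO2. Luminescence was read 30 min after luciferase reagent addition at room temperature.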

Records with an inconclusive call do not appear. Unmarked numbers belong to inactive results. The source made the active and inactive calls. Unless noted, calls follow the shape of the dose curve; as a rule, active = well fitted curve in the direction sought with a large enough effect in the repeat runs; inconclusive = weak or mixed curves; inactive = no such curve, though single readings can be large; an effect the other way counts as inactive or inconclusive.

Sequence of Luciferin 4-monooxygenase (Photinus pyralis) (P08659 whole entry, looked up): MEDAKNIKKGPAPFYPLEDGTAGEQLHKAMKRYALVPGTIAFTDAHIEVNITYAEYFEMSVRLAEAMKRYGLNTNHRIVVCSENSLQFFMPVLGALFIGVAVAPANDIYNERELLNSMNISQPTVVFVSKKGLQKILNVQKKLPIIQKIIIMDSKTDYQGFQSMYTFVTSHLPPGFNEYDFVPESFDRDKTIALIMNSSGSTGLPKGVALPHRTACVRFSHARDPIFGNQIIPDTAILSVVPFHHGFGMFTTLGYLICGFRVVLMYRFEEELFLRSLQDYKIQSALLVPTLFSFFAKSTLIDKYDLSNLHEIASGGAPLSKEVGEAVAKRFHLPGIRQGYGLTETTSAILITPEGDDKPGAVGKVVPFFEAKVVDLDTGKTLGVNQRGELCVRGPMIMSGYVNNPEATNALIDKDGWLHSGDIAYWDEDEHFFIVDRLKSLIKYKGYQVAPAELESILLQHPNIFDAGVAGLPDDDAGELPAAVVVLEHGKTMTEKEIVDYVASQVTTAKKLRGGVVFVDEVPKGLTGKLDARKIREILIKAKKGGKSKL
Sequence of Thyrotropin receptor (Homo sapiens) (P16473 whole entry, looked up): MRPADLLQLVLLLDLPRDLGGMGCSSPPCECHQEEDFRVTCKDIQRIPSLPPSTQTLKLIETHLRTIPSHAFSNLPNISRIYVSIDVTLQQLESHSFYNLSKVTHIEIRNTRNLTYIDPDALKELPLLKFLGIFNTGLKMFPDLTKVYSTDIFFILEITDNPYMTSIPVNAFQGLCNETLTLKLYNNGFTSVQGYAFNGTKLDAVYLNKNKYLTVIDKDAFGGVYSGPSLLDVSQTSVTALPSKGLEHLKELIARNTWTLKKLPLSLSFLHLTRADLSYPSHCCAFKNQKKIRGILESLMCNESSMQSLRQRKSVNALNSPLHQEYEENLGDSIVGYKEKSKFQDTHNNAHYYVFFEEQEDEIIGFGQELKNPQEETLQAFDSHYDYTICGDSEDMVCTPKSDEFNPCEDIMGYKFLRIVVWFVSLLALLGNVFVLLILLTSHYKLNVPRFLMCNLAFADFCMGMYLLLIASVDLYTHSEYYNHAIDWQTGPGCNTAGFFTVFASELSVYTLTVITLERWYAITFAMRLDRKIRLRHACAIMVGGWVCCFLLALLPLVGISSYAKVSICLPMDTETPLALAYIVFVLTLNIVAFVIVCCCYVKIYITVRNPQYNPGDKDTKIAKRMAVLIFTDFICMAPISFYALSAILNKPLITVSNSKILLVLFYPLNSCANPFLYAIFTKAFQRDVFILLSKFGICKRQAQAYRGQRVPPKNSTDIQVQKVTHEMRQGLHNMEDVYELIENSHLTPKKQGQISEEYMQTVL
Sequence of Nuclear receptor subfamily 1 group I member 3 (Homo sapiens) (Q14994 whole entry, looked up): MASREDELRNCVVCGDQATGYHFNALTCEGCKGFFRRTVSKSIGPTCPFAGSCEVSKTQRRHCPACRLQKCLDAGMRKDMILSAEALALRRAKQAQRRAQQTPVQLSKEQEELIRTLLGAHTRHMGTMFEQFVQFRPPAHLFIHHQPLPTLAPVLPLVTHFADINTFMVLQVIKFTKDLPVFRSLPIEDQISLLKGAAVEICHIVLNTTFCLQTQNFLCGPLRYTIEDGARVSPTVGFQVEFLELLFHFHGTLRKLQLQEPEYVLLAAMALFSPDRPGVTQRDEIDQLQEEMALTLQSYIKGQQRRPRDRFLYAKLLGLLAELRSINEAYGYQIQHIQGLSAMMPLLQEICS

On to `Cc1ncc2n1-c1ccc(Cl)cc1C(c1ccccc1F)=NC2`, for which the Potency result in assay [1], in [2], in [3], in [4], in assay [5] and in assay [6] was “inactive” in each case. The Potency result in [7], in assay [8], in [9], in assay [10], in [11] and in assay [12] was “inactive” throughout.

With `Fc1cc(Br)ccc1CBr`, the Potency entry in [1], in assay [2], in assay [3], in assay [4], in [5] and in assay [6] was “inactive” each time. Further, the Potency entry in assay [7], in assay [8], in [9], in [11] and in [12] was “inactive” in each case.

For `Cc1coc2c1CCC(C)C2` (stereo not given), the Potency result in assay [1], in assay [2], in assay [3], in assay [4], in [5] and in assay [6] was “inactive” in each case. Also, the Potency result in assay [7], in [9], in assay [11] and in [12] was “inactive” each time.

As to `NC1=NC(=O)C(c2ccccc2)O1` (stereo not given), the Potency result in [1], in [2], in [3], in assay [4], in assay [5] and in assay [6] was “inactive” throughout. Besides, the Potency result in assay [8], in assay [9], in assay [11] and in assay [12] was “inactive” each time.

On to `N#CCCC#N`, for which the Potency result in assay [1], in assay [2], in assay [3], in assay [4], in [5] and in assay [6] was “inactive” in each case. For the same molecule, the Potency result in assay [9] was “inactive”.

As to `Cc1cccc(C#N)c1`, the Potency entry in assay [1], in assay [2], in assay [3], in assay [4], in [5] and in assay [6] was “inactive” in each case. The Potency entry in assay [7], in assay [8], in [9], in [11] and in assay [12] was “inactive” throughout.

As for `CCCSC(=O)N(CCC)CCC`, the Potency entry in assay [1], in assay [2], in assay [3], in [4], in assay [5] and in assay [6] was “inactive” throughout. Moreover, the Potency entry in assay [7], in assay [8], in assay [9], in assay [11] and in assay [12] was “inactive” each time.

As to `Cc1cc(C)nc(Nc2ccccc2)n1`, the Potency result in assay [1], in [13], in [3], in assay [4], in assay [5] and in [6] was “inactive” in each case. Also, the Potency result in assay [7], in assay [9], in assay [10] and in assay [11] was “inactive” throughout. Further, the Potency in [8] was 61.1 µM (active). Besides, in assay [14], the result was inactive.

As to `CC1CCC(=O)O1` (stereo not given), the Potency entry in [1], in assay [2], in assay [3], in assay [4], in assay [5] and in [6] was “inactive” throughout. In addition, the Potency entry in [9], in [10] and in assay [11] was “inactive” in each case.

For the molecule `OC(Cn1cncn1)(c1ccc(F)cc1)c1ccccc1F` (stereo not given), the Potency result in assay [1], in [2], in assay [3], in assay [4], in [5] and in assay [6] was “inactive” throughout. Also, the Potency entry in assay [9], in [11] and in [12] was “inactive” each time.

Regarding `CCCCP(CCCC)CCCC`, the Potency entry in assay [1], in assay [2], in assay [3], in [4], in [5] and in assay [6] was “inactive” throughout. In addition, the Potency result in assay [9], in [11] and in assay [12] was “inactive” in each case.

Take `COC(=O)c1ccccc1S(=O)(=O)NC(=O)Nc1nc(C)cc(C)n1`: the Potency result in [1], in assay [13], in [15], in assay [3], in assay [4] and in [5] was “inactive” in each case. The Potency result in assay [6], in assay [7], in assay [8], in assay [9], in assay [11] and in assay [12] was “inactive” each time.

In the case of `CNC(=O)Oc1cccc(C(C)C)c1`, the Potency entry in [1], in assay [2], in assay [3], in assay [5], in [6] and in assay [7] was “inactive” each time. Besides, the Potency result in assay [9], in [11] and in assay [12] was “inactive” in each case.

As for `CCCCOP(=O)(O)OCCCC`, the Potency entry in [1], in assay [2], in assay [3], in [4], in [5] and in assay [6] was “inactive” in each case. Also, the Potency entry in assay [9], in assay [11] and in assay [12] was “inactive” each time.

`O=C1OC(c2ccc(O)c(S(=O)(=O)O)c2)(c2ccc(O)c(S(=O)(=O)O)c2)c2c(Br)c(Br)c(Br)c(Br)c21`: the Potency result in assay [1], in assay [15], in assay [3], in [4], in assay [5] and in assay [6] was “inactive” in each case. The Potency result in [9], in assay [11] and in [12] was “inactive” each time.
